Screening data from PubChem BioAssay.
TIM10 inh = growth inhibitors of isogenic TIM10 control yeast, primary screen, counter-screen for tim10-1 yeast inhibitor project, luminescence, uHTS; S. cerevisiae TIM10 strain growth, BacTiter-Glo luminescence, 24 h; inhibition, % at 10 µM; 330,000 compounds, 1.4% hits;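 active = inhibition of 40% or more at the single tested concentration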;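 also: wild-type TIM10 isogenic control strain grown at permissive 25 °C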
NALP3 yeast inh = NALP3 inflammasome inhibitors in reconstituted yeast, primary screen, luminescence, uHTS | Yeast reconstituted NLRP3/ASC/caspase-1, beta-gal luminescence, 24 h | inhibition, % at 10 µM | 330,000 compounds, 0.39% hits | AID 2825, 2010;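 active = inhibition of 50% or more; inactive = inhibition below 50%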
NALP1 yeast inh = NALP1 inflammasome inhibitors in reconstituted yeast, colorimetric, S. cerevisiae, triplicate retest | S. cerevisiae NALP1/ASC/caspase-1 growth, X-gal OD620, 72 h | inhibition, % at 10 µM | 280,000 compounds, 0.61% hits | AID 2071, 2009; in the data active = inhibition mostly above about 24%, no sharp cut-off; inactive = mostly below about 32%
tim10-1 inh = growth inhibitors of tim10-1 mutant yeast, primary screen, luminescence, uHTS; S. cerevisiae tim10-1 ts strain growth, BacTiter-Glo, 24 h; inhibition, % at 20 µM; 330,000 compounds, 2.2% hits; AID 463190, 2010;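 active = inhibition of at least 40%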;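 also: mutant grown at 25 °C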
tim23-1 inh = growth inhibitors of tim23-1 mutant yeast, primary screen, luminescence, uHTS; inhibition, % at 20 µM; 330,000 compounds, 1.3% hits; S. cerevisiae tim23-1 growth, BacTiter-Glo luminescence, 24 h;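 active = growth inhibition of the mutant yeast at or above 50%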;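 also: temperature-sensitive mutant grown at 25 °C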
Each line names hits and unclear results; the compound was inactive in the other large screens; ! = a repeat was not active. A selection: hits, their analogues and other compounds. The true share with any hit is near 4%.

O=C(NCCCc1ccc(F)cc1)C1CCC(=O)N(CCCN2CCCC2=O)C1 (centres undefined)	none
Cc1c(C(=O)NC2CCN(Cc3ccccc3)C2)oc2c(Cl)cccc12 (centres undefined)	NALP1 yeast inh 39
Cc1csc(NC(=O)CSc2nccn2C)n1	none
O=C(CSc1nc2ccccc2c(=O)n1CCCN1CCOCC1)NC12CC3CC(CC(C3)C1)C2	NALP1 yeast inh 34
Cc1ccc(-c2nc(CCNC(=O)c3ccco3)cs2)cc1	none (no result: NALP1 yeast inh)
C[C@H]1COC(=O)[C@H](CC(=O)OC(C)(C)C)C/C=C\C[C@@H](CC(=O)N[C@@H](CO)Cc2ccccc2)C(=O)N1	none (no result: NALP1 yeast inh)
COCCn1c(SCc2nc3ccccc3c(=O)[nH]2)nc2ccccc2c1=O	none
O=C(c1cc2cc(Br)ccc2o1)N1CCCCC1	none
O=C(NNC(=S)NC1CCCCC1)c1ccccc1O	none
Cc1cccc(N2C(=O)CC(Sc3nnc(C)s3)C2=O)c1 (centres undefined)	NALP1 yeast inh 35
Cc1ccc2nc(C)cc(Nc3ccc4c(c3)OCCO4)c2c1	NALP1 yeast inh 33
COc1ccccc1C(=O)N1c2ccccc2Sc2ccccc21	none
CCc1c(C)nc2ncnn2c1Nc1ccc(C#N)c(Cl)c1	NALP1 yeast inh 30.1
COc1ccc(Nc2nc(-c3ccncc3)nc3ccccc23)cc1	NALP1 yeast inh 37.1
O=C(Nc1ccc(C(=O)Oc2ccccc2)c(O)c1)c1ccccc1	none
CN(C(=O)COC(=O)/C=C/c1ccc(F)cc1)c1c(N)n(Cc2ccccc2)c(=O)[nH]c1=O	none (no result: NALP1 yeast inh)
O=C(CCc1nc2cccnc2n1Cc1ccccc1)N1CCOCC1	NALP1 yeast inh 36.3
COCCn1c(SCC(=O)Nc2ccc(S(=O)(=O)N(C)C)cc2)nc2ccccc21	NALP1 yeast inh 38
CC(C)(C)C(CO)NC(=O)c1ccc[nH]1 (centres undefined)	none (no result: NALP1 yeast inh)
CCN(C(=O)c1ccco1)c1nc(CC(=O)Nc2ccc(Cl)cc2)cs1	none
Cc1cc(NS(=O)(=O)c2ccc(NC(=O)/C=C/c3ccco3)cc2)nc(C)n1	NALP1 yeast inh 38
CC1CCCCC1NC(=O)C1CCN(S(=O)(=O)c2ccc3c(c2)CCC(=O)N3)CC1 (centres undefined)	NALP1 yeast inh 32
Cn1nc(C(=O)Nc2cccc(S(N)(=O)=O)c2)c2ccccc2c1=O	NALP1 yeast inh 40.4
COC(=O)[C@]1(Cc2ccccc2)N[C@H](CN(C)C(=O)Nc2ccc(C(F)(F)F)cc2)[C@@H]2C(=O)N(C)C(=O)[C@@H]21	none (no result: NALP1 yeast inh)
COCCCN(CCCN)Cc1ccco1	NALP1 yeast inh 71
C=C1CCC2[C@](C)(CO)[C@H](O)CC[C@@]2(C)[C@@H]1/C=C/C1=CCOC1=O (some centres undefined)	none (no result: NALP1 yeast inh)
CCN(C(=O)COC(=O)CCC1CCCC1)c1c(N)n(Cc2ccccc2)c(=O)[nH]c1=O	none (no result: NALP1 yeast inh)
CS(=O)(=O)c1ccc2nc(NC(=O)c3ccccc3Br)sc2c1	none
O=C(COC(=O)CCC1CCCC1)Nc1ccc(F)cc1Cl	none (no result: NALP1 yeast inh)
Cc1ncc(CN2CCCC(C(=O)Nc3ccc(-c4cccc(F)c4)cc3)C2)n1C (centres undefined)	none
CCCN1CCCc2cc(CN(CCCN3CCOCC3)C(=O)Nc3ccc(OCC)cc3)ccc21	NALP1 yeast inh 45
O=C(NCC1CCCO1)C(c1cccs1)N(Cc1ccccc1)C(=O)c1ccc(-c2ccccc2)[nH]1 (centres undefined)	none
CCCCNC(=O)Oc1cc(CCl)on1	none
COc1ccccc1N(CC(O)CN1CCCC1)S(=O)(=O)c1ccccc1 (centres undefined)	none
Cc1ccc(C)c(OCC(O)CN2CCC(Cc3ccccc3)CC2)c1 (centres undefined)	none
O=S(=O)(NC1CCCCC1)c1ccc(Cl)s1	NALP1 yeast inh 40.8
COCCCNC(=O)c1ccc2nc(Cc3ccc(OC)cc3)oc2c1	NALP1 yeast inh 25.1
O=C(NCc1ccccn1)C1CCCN(S(=O)(=O)c2cccc3nsnc23)C1 (centres undefined)	NALP1 yeast inh 31.8
Cn1c(=N)n(CC(=O)c2ccc(Cl)c(Cl)c2)c2ccccc21	none
COc1ccccc1NC(=O)c1ccc(NC(=O)c2ccco2)cc1	none
O=C(Nc1ccc(Cl)cc1)c1ccc(OCC2CCCO2)cc1 (centres undefined)	NALP1 yeast inh 35
CCN(CC(=O)NCc1cccs1)c1ccc(S(=O)(=O)N2CCN(C)CC2)cn1	NALP1 yeast inh 39.2
Clc1cccc(Cl)c1/C=N/Nc1c(Cl)cncc1Cl	none
Cc1cccn2c(=O)c3cc(C(=O)NCc4cccnc4)c(=N)n(CC4CCCO4)c3nc12 (centres undefined)	none
CCOc1ccc2nc(SC3CC(=O)N(c4ccccc4)C3=O)sc2c1 (centres undefined)	none
Clc1ccc(Nc2ccc(NCc3ccccc3)nn2)cc1	NALP1 yeast inh 72
CCCCNCCOCCOc1ccc(Cl)cc1Br	NALP1 yeast inh 51.7
CCc1ccc(C(=O)NNc2ccc(F)cc2)cc1	none
Cc1cccc(-n2ncc3c2CCCC3NC(=O)C2=CC(=O)CC(C)(C)O2)c1C (centres undefined)	none
COC(=O)c1cc(CSc2nc3ccccc3c(=O)n2C)oc1C	NALP1 yeast inh 24.2
COc1ccc(C2(CNC(=O)c3ccc(N)cc3)CCCC2)cc1	NALP1 yeast inh 42.2
COC(=O)CC1C(=O)NCCN1C(=O)CSc1nc2ccccc2c(=O)n1CC(C)C (centres undefined)	NALP1 yeast inh 33.9
CCC12CN(S(=O)(=O)c3ccc(C)cc3)CC(CC)(CN(S(=O)(=O)c3ccc(C)cc3)C1)C2=O	NALP1 yeast inh 42
c1cc2c(cc1C1CCCCC1)c1c3n2CCCNC3CCC1 (centres undefined)	NALP1 yeast inh 41.4
N=c1n(CC(=O)c2ccc([N+](=O)[O-])cc2)c2ccccc2n1Cc1ccc(Cl)cc1	NALP1 yeast inh 64
Cc1cc(F)ccc1S(=O)(=O)Nc1nc2ccccc2nc1Cl	none
O=C(CSc1nc2ccccc2c(=O)n1CCCN1CCOCC1)NCCc1ccccc1	none (no result: NALP1 yeast inh)
Clc1ccc2c(N/N=C/c3cccc(Br)c3)ccnc2c1	NALP1 yeast inh 47.2 (no result: TIM10 inh, NALP3 yeast inh, tim10-1 inh, tim23-1 inh)
CC1CC(C)CN(C(=O)CSc2nnc(-c3ccc(Cl)cc3)o2)C1 (centres undefined)	NALP1 yeast inh 35
O=S(=O)(Nc1ccc2c(c1)OCCO2)c1cccc2nsnc12	NALP1 yeast inh 31.2
Cc1ccccc1CSCCNC(=O)c1ccccc1	none
CC(CCc1ccccc1)NC(=O)C(=O)Nc1ccccc1 (centres undefined)	none
Cc1cc(C(=O)Nc2cccc(O)c2)c(C)o1	NALP1 yeast inh 35.1
CCOc1ccccc1NC1=C(Cl)C(=O)N(c2ccccc2)C1=O	none
COc1ccc(NC(=O)C(=O)NCC2CCCN2S(=O)(=O)c2cc(C)ccc2C)cc1 (centres undefined)	none (no result: NALP1 yeast inh)
